Screening results as filed in PubChem.
Compounds with a hit are over-represented: about 1.2% of the library has one in this group of screens.
uPA surface inh: inhibitors of cell surface uPA generation; cell surface uPA generation assay, qHTS; Potency, µM (titrated, usually from 38.3 µM), for inactives: at the highest dose activity change, negative = inhibition, most hits filed as inhibitors; 330,000 tested, 0.31% active; active means well fitted inhibition curve with a large enough effect; inconclusive means small, poorly fitted or top-dose-only effect; inactive means no such curve, though single readings can be large or run the other way; tested in mouse RAW 264.7 cells; further: potency means the concentration at half of the fitted maximal effect; on the % scale 0 is the no-effect control and ±100 the full control effect; nearly all actives have a fitted effect of over 55% in size
CCT chaperon mod: modulators of cytosolic chaperonin (CCT/TRiC) activity. purified chaperonin ATPase assay, HTRF ADP detection, 30 min. activity change, % (no concentration beside the values), hits read low. 360,000 tested, 0.3% active; in the data active means activity change below about -30%; further: on the % scale 0 is the no-effect control and ±100 the full control effect
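First, chaperonin was dispensed at 40 nM or 20 nM final depending on batch activity. Next, compounds were pinned at 76 uM and ATP added at 10 uM. After 30 min at 37 °C, ADP detection reagents ran 30 min at ambient temperature.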
gsp antagonist: gsp mutant antagonism; Potency, µM (titrated, usually from 76.9 µM), for the others: at the top dose activity change, negative = inhibition, most hits filed as inhibitors; AID 624288; 340,000 tested, 0.4% active; gsp-mutant cells, cAMP HTRF, 30 min; calls by dose curve; cell line not stated here;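 further: intracellular cAMP measured with PDE inhibitor Ro 20-1724 present during compound exposure; potency means the concentration at half of the fitted maximal effect; on the % scale 0 is the no-effect control and ±100 the full control effect; nearly all actives have a fitted effect of over 65% in size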
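Cells, 2000/well, grown 16–24 h in DMEM 10% FBS with 0.5 mg/ml G418, then compounds plus […] (300 uM addition stock), 30 min at 37C. cAMP read by HTRF (cAMP-d2 and anti-cAMP antibody-K in lysis buffer) after 30 min RT.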
gsp agonist: agonists of gsp mutant (McCune-Albright syndrome); gsp mutant cells, cAMP HTRF, 30 min; Potency, µM (top dose mostly 76.9 µM), for inactives: top-dose activation (cAMP increase), usual class: activators; 340,000 tested, 0.13% active; AID 624287; active means well fitted activation curve with a large enough effect; inconclusive means small, poorly fitted or top-dose-only effect, or another doubt; inactive means no such curve, though single readings can be large or run the other way; cell line not stated here;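 further: phosphodiesterase inhibitor Ro 20-1724 added with compounds to block cAMP breakdown; potency means the concentration at half of the fitted maximal effect; nearly all actives have a fitted effect of over 60% in size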
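Cells stably selected in G418 were plated at 2000/well, grown 16-24 hr, then given compounds in DMSO with the PDE inhibitor […] (300 uM solution added) for 30 min at 37C; cAMP was read by HTRF.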
TSHR antagonist: blocks TSH signaling through the human TSH receptor | P16473 | TSHR-expressing cells, TSH-stimulated cAMP HTRF, 2 h; stronger effect = lower value | activity change, negative = inhibition, % at 11.5 µM | 330,000 tested, 0.2% active;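 active means activity change below a set negative limit, meaning inhibition stronger than a set level, cut at about -70% in these data; inconclusive means activity change between two set negative limits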; further: on the % scale 0 is the no-effect control and ±100 the full control effect
Target sequence (P16473 whole entry, looked up): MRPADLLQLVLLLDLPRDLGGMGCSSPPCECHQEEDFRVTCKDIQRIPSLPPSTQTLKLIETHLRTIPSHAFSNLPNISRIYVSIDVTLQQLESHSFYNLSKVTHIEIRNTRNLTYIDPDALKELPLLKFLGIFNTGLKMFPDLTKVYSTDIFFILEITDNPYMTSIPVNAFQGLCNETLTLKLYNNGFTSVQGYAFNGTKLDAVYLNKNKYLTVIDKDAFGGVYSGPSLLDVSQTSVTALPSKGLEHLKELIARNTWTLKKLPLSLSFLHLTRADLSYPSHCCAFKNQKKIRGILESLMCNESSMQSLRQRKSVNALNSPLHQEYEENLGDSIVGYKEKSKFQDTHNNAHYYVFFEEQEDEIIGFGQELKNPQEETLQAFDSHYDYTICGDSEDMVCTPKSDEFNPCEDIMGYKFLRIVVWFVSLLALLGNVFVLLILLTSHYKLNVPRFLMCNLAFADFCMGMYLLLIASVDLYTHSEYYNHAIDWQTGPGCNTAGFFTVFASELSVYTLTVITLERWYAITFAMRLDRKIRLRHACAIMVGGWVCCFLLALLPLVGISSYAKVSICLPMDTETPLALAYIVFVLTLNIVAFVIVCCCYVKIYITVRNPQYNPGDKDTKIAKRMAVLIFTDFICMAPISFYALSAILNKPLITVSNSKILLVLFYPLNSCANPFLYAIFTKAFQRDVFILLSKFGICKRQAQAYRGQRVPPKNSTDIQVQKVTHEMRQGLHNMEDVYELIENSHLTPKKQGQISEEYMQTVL
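Cell-based HTRF cAMP assay; TSHR cells + compound, TSH EC80 (4nM final), 2 h, 37 deg C. Lysis with anti-cAMP cryptate and cAMP-d2, 30 min RT, read 665/620 nm.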
Mm-Cpn inhibitor: inhibitors of Methanococcus maripaludis chaperonin TRiC (MmCpn) | purified Mm-Cpn ATPase, ADP Transcreener TR-FRET | Potency, µM (top dose mostly 76.9 µM), for inactives: at the highest dose activity, negative = inhibition, hits mostly inhibitors | 330,000 tested, 0.031% active | AID 504842; active means well fitted inhibition curve with a large enough effect; inconclusive means small, poorly fitted or top-dose-only effect; further: potency means the concentration at half of the fitted maximal effect; on the % scale 0 is the no-effect control and ±100 the full control effect; nearly all actives have a fitted effect of over 80% in size
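Compound-treated chaperonin, 25 nM final, turns over 10 uM ATP at 37°C for 30 min following a 10 min preincubation; ADP generated competes with ADP-d2 for Eu-cryptate antibody, lowering FRET.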
Numbers without * were called inactive; ? = inconclusive; / = not tested or not shown; [ ] = remark or other dose.

SMILES | uPA surface inh | CCT chaperon mod | gsp antagonist | gsp agonist | TSHR antagonist | Mm-Cpn inhibitor
O=C1c2cccc([N+](=O)[O-])c2C(=O)N1c1cccnc1 | 0% | 2 | -29% | 11%[15.4 µM] | 0 | -1%
COCCNS(=O)(=O)c1ccc2c(c1)C(=NO)c1cc(S(=O)(=O)NCCOC)ccc1-2 | -5% | -2 | -5% | 18% | -7 | -2%
Cc1ccc(C(=O)CCS(=O)(=O)c2ccc(F)cc2)cc1 | 11µM* | 2 | -5% | -30% | 27 | 1%
CCC1CCCCN1C(=O)c1ccc2nc(Cc3ccc(OC)cc3)oc2c1 (centres undefined) | 5% | -2 | 0% | -4% | -10 | 1%
O=C(OCc1nc2ccccc2[nH]1)C12CC3CC(CC(C3)C1)C2 | / | -1 | 35µM* | 11% | -14 | 3%
O=C(Nc1cc(Br)ccc1O)C1CC(c2c(F)cccc2Cl)=NO1 (centres undefined) | 8.9µM* | 0 | -22% | ? | -19 | 1%
O=C(Nc1ccc(CN2CCCCC2)cc1)Nc1ccccc1Cl | -12% | -2 | 19% | -4% | 7 | 2%
CCc1nc(SCC(=O)N2CCN(c3ccccc3)CC2)c2c(=O)n(C)c(=O)n(C)c2n1 | / | / | / | / | 5 | -5%
CC(NC(=O)Cc1ccc(-c2ccccc2)cc1)c1ccccc1 (centres undefined) | -6% | -43* | -1% | ? | -12 | -4%
COc1ccc(CCNC(=O)C2CCC(=O)N(C3CCCCCC3)C2)cc1 (centres undefined) | -3% | 1 | 50µM* | ? | 0 | 3%
O=C(CC1C(=O)NCCN1Cc1ccc(-c2ccccc2)cc1)NCc1ccccc1 (centres undefined) | -2% | 3 | -13% | -13%[15.4 µM] | 4 | 4%
C=CCc1ccccc1OCC(=O)NNC(=S)NCc1ccccc1 | -6% | -34* | 1% | -20% | 18 | 3%
CCOc1cccc(CNCCCSc2ncccn2)c1 | -4% | -1 | 6% | -2% | 1 | 0%
CCOC(=O)C(=O)Nc1ccc(F)cc1 | 2% | -84* | -10% | 7% | 28 | 1%
CCC(=O)c1cc(F)c(N2CCN(C(=O)c3ccco3)CC2)cc1C | -10% | -1 | -16% | ? | -7 | 0%
O=C(CSc1nc2ccc([N+](=O)[O-])cc2[nH]1)NC1CCCCCC1 | -6% | 0 | 40µM* | 12%[15.4 µM] | -35 | 0%
CCc1cc(CNC(=O)CC2C(=O)NCCN2Cc2ccc(-c3ccccc3)cc2)on1 (centres undefined) | -5% | 1 | -6% | -9% | -113* | -1%
Cc1cc(C)nc(SCc2nnc(SCc3ccc([N+](=O)[O-])cc3)n2Cc2ccco2)n1 | -2% | -2 | -23% | ? | -6 | 0%
Cc1cc(N(C(=O)c2ccco2)C(C(=O)NC2CCCCC2)c2ccccc2)ccc1-n1cnnn1 (centres undefined) | 2% | 2 | -14% | -13% | 8 | 2%
O=S(=O)(Nc1cccc(-c2ccc(N3CCCCCC3)nn2)c1)c1ccc(F)cc1 | -13% | 0 | ? | ? | -83* | -5%
CCO[C@@H]1OC(C(N)=O)=C[C@H](C2CCCCC2)[C@H]1CCCO | ? | 0 | -2% | / | -5 | 0%
Cc1ccc(NC(=O)CCN2C(=O)C3CCCCC3C2=O)cc1[N+](=O)[O-] (centres undefined) | -3% | -53* | 3% | -5%[15.4 µM] | 7 | -3%
C[C@H](NC(=O)OC(C)(C)C)c1nnc(SCC(=O)Nc2cccc(Cl)c2)o1 | -1% | -1 | -16% | 7% | -15 | 0%
CN(CC(=O)Nc1nc2ccccc2s1)S(=O)(=O)c1ccc(Br)cc1 | -18% | -2 | 40µM* | -10% | -23 | 2%
CCNc1nc(C)c2cc(Br)c(=O)n(CC)c2n1 | -13% | -3 | 8% | 20µM* | 10 | -5%
S=C(Nc1ccc(Cl)cc1Cl)N1CCCCC1 | -4% | -66* | 9% | 19% | 1 | 2%
Cc1ccc(Cl)cc1N1CCN(C(=O)C2CCN(c3nnc(-n4cccc4)s3)CC2)CC1 | -10% | -3 | -19% | 26% | -11 | 0%
COc1ccc(N(CC(=O)NCC2CCCO2)S(=O)(=O)c2c(C)noc2C)cc1 (centres undefined) | / | -65* | 4% | 2% | 43 | 1%
CCOC(=O)c1ccccc1NC(=O)CSc1nc2c(c(=O)n(C)c(=O)n2C)n1C | / | / | / | / | 13 | 2%
